Sampled rows, rich in hits. Any-hit rate of the full collection: about 1.5%.
IL-2 act: IL-2 activation; AID 652025; IL-2 activation reporter assay, cell-based qHTS; stimulated with anti-CD3/CD4/CD28 beads; in transgenic mouse T cells; 360,000 compounds, 0.065% hits; activation, % (series mostly up to about 46 µM); in the data active = activation above about 50%; inconclusive = mostly about 30% to 49%; also: 0% is about no effect
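Screening format: compound pinned onto unstimulated transgenic mouse T cells, 60 min incubation, then anti-CD3/anti-CD4/anti-CD28 bead stimulation for 18 hours at 37 degrees C, followed by EGFP and DsRed detection.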
12-LOX inh: inhibitors of human 12S-lipoxygenase ALOX12; 580,000 compounds, 1.1% hits; P18054; Potency, µM (highest dose often 108 µM), inactives show at the top dose activity change, negative = inhibition, actives largely listed as inhibitors; purified 12hLO, xylenol orange hydroperoxide absorbance; also: potency is read from the fitted curve at half-maximal effect; % is scaled to controls: 0 for no effect and ±100 for the full control effect
Target sequence (P18054 whole entry, looked up): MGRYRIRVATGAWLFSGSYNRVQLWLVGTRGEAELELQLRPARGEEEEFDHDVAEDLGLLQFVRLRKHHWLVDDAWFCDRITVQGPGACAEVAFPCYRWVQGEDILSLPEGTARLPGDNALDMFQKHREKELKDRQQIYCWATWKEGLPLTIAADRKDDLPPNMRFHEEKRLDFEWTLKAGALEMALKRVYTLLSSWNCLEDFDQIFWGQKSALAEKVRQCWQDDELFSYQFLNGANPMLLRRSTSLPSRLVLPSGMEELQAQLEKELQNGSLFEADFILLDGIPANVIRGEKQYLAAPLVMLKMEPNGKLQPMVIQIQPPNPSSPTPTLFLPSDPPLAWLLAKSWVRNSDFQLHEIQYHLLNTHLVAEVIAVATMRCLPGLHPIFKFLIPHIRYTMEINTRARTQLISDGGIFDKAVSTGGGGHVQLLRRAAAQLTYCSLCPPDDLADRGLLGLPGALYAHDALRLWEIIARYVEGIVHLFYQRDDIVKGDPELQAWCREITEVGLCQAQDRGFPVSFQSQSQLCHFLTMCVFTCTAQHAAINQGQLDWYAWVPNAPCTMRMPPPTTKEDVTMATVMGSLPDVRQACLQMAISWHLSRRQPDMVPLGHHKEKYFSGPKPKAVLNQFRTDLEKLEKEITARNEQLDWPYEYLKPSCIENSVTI
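Hydroperoxide product was detected by ferrous iron/xylenol orange as the 573 to 405 nm absorbance ratio. Arachidonic acid at 40 uM (final) was turned over for 30 min at room temperature by 150 nM human 12hLO, pH 7.0 Hepes buffer, after 15 min compound preincubation.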
Nrf2 activator: activates Nrf2 signaling; AREc32 ARE-luciferase reporter (MCF7-derived line), luminescence, 24 h; Potency, µM (titrated, usually from 46.1 µM), for the others: top-dose activation, most hits filed as activators; 410,000 compounds, 0.31% hits; also: potency is read from the fitted curve at half-maximal effect; % of control where 0% means no effect; nearly all actives have a fitted effect of over 65% in size
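Quantitative high-throughput format: AREc32 reporter cells, 1000 per well, received compound by pin transfer and were incubated 24 hr at 37 deg C, 5% CO2, before Steady-Glo luminescence detection.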
uPA surface inh: blocks generation of uPA at the cell surface | cell surface uPA generation assay, qHTS | Potency, µM (highest dose often 38.3 µM), without a hit: at the top dose activity change, negative = inhibition, hits mostly inhibitors | 330,000 compounds, 0.31% hits; active = well fitted inhibition curve with a large enough effect; inconclusive = small, poorly fitted or top-dose-only effect; inactive = no such curve, though single readings can be large or run the other way; tested in mouse RAW 264.7 cells; also: potency is read from the fitted curve at half-maximal effect; % is scaled to controls: 0 for no effect and ±100 for the full control effect; nearly all actives have a fitted effect of over 55% in size
Integrin act MD: integrin-mediated muscular dystrophy alleviation activation | alpha7betagal myoblasts, beta-gal FDG fluorescence, 48 h | Potency, µM (highest dose often 38.3 µM), without a hit: top-dose activation, actives largely listed as activators | 350,000 compounds, 0.064% hits | AID 624291;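 also: potency is read from the fitted curve at half-maximal effect; 100% = response of the positive control SU9516; nearly all actives have a fitted effect of over 60% in size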
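Alpha7betagal+/- myoblasts (passage 13) were plated 16-24 hr, then exposed to compounds (1:260 dilution of DMSO stock) for 48 hours at 37C. After MPER lysis, β-galactosidase reporter activity was read as FDG fluorescence (ex 480/em 540) after 30 minutes.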
Numbers without * were called inactive; ? = inconclusive; nt = no result given; ! = a repeat was not active; [ ] = remark or other dose. Unless noted, calls follow the shape of the dose curve; as a rule, active = well fitted curve in the direction sought with a large enough effect; inconclusive = small, poorly fitted or top-dose-only effect, or another doubt; inactive = no such curve, though single readings can be large; an effect the other way counts as inactive or inconclusive.

SMILES	IL-2 act	12-LOX inh	Nrf2 activator	uPA surface inh	Integrin act MD
CN1CCN(c2cc(-c3ccc(N(C)C)cc3)ncn2)CC1	nt	-21%	nt	nt	nt
N#Cc1ccc(CN2C[C@@H](COCC(N)=O)[C@H](c3ccncc3)C2)cc1	nt	28%	nt	nt	nt
Cn1nc2n(c1=O)CCN(C(=O)c1cc(C3CC3)[nH]n1)CC2	nt	27%	nt	nt	nt
O=C(O)COc1ccccc1C(Nc1cccnc1)c1cc(Cl)c2cccnc2c1O (configuration not stated)	0	nt	0%	3%	-16%
O=C(O)Cn1ccc2cc(OCCc3cccc(-c4ccc(Cl)cc4)c3)cnc21	nt	45µM*	nt	nt	nt
CC1=Nc2cc(C(=O)O)ccc2Sc2ccc(Br)cc21	1	45µM*	0%	-2%	-6%
Cc1ccc(N2C(=O)c3cccc4c(C(=O)O)ccc(c34)C2=O)cc1	nt	-18%	nt	nt	nt
Cn1cc([N+](=O)[O-])c(C(=O)Nc2ccc3nc(-c4ccccc4)[nH]c3c2)n1	1	-17%	25µM*	-9%	-29%
Cc1nn(-c2ccccc2)cc1C(c1c(N)[nH]c(=S)[nH]c1=O)c1c(N)[nH]c(=S)[nH]c1=O	1	6.3µM*	0%	4%	13%
CCOC(=O)c1cc(Cc2ccccc2)sc1NC(=O)c1c(C)noc1C	nt	-20%	nt	nt	nt
Clc1ccccc1CSc1nc2ccncc2[nH]1	-1	-28%	2%	4µM*	4%
C[n+]1c2n(c3ccccc31)N=C(c1ccccc1)CS2	-3	-8%	8.9µM*	-11%	-19%
Cn1cc(C2c3ccccc3C(=O)N2CC(N)=O)c2ccccc21 (configuration not stated)	nt	-48%	nt	nt	nt
CC(C)C(=O)Nc1ccc(-c2nc(-c3ccccc3)co2)cc1	nt	-13%	nt	nt	nt
O=C1NC2(CCN(C(=O)c3ccc(F)cc3)C2)OCc2ccccc21 (configuration not stated)	nt	32%	nt	nt	nt
FC(F)(F)c1cccc(N/N=C/c2ccc(Br)cc2)c1	nt	0.79µM*	nt	nt	nt
CC1=C[C@@H](CNC(=O)c2ccco2)[C@H](C(C)C)C[C@H]1CC(=O)N(C)Cc1ccccc1	nt	5%[176 µM]	nt	nt	nt
CCOC(=O)NC(CNC(=O)c1cccc(OC)c1)CC(C)C (configuration not stated)	nt	7%	nt	nt	nt
O=C(CCCN1CCN(c2ccccc2)CC1)c1ccc(F)cc1	-4	1%	-1%	nt	-4%
COc1ccc(C2=NS(=O)(=O)N(C)C(C(=O)Nc3cccc(O)c3)=C2)cc1OC	nt	-3%	nt	nt	nt
O=C1NCc2ccccc2CC12CCN(Cc1ccc(Br)cc1)C2 (configuration not stated)	nt	28µM*	nt	nt	nt
COc1cc(/C=N/NC(=O)NC23CC4CC(CC(C4)C2)C3)ccc1OCC(N)=O	0	98%	-1%	4%	16%
Cc1ccc(N2CC(C(=O)Nc3c(NC4CCCC4)c4ccccc4oc3=O)CC2=O)cc1 (configuration not stated)	nt	-12%	nt	nt	nt
O=C(CCn1ccn2nc3c(c2c1=O)CCCC3)NCCc1cccs1	nt	7%	nt	nt	nt
N#C/C(=C\c1ccc(C(=O)O)cc1)c1nc2sc3c(c2c(=O)[nH]1)CCCC3	301*	?	2%	12%	28%
SMILES	IL-2 act	12-LOX inh	Nrf2 activator	uPA surface inh	Integrin act MD
CC(=O)N1CCC(N[C@@H]2CO[C@H](CNS(=O)(=O)c3ccccc3)[C@H]2O)CC1	nt	62%[176 µM]	nt	nt	nt
CCN1CCN(Cc2cc(=O)oc3cc(-c4ccccc4)c(O)cc23)CC1	nt	32µM*	nt	nt	nt
CSc1nc2nccc(/C=C\c3ccccc3)n2n1	1	0%	?	nt	-57%
CCOC(=O)c1ccc(S(=O)(=O)Nc2cc(C(=O)O)ccc2Cl)cc1	1	?	-1%	1%	9%
S=C(NCC1CCCCC1)Nc1ccc(Oc2ccccc2)cc1	-5	40µM*	0%	4%	-6%
Fc1ccccc1Nc1n[nH]c(=S)s1	1	25µM*	8%	-4%	-9%
O=C(/C=C\c1ccccc1[N+](=O)[O-])Nc1ccccc1	1	0%	11µM*	-9%	-18%
O=C(Cc1ccc(Cl)cc1)N1CCN(c2ccc(F)cc2)CC1	1	3%	4%	-3%	-7%
O=c1cc(C(Cl)(Cl)Cl)oc2c1ccc1ccccc12	-3	-20%	13µM*	-13%	-71%
c1csc(-c2nc(-c3ccc(-c4ccon4)s3)no2)c1	0	0%	5.6µM*	-15%	0%
Cc1ccc(C)c(C(=O)N2CCC3(CC2)NC(=O)N(c2cccc(F)c2)N3)c1	nt	2.2µM*	nt	nt	nt
COC(=O)c1ccc(OC)cc1	nt	24%[176 µM]	nt	nt	nt
COC(=O)c1sccc1NC(=O)c1cccc(OC)c1	-1	155%	6.3µM*	-5%	-17%
COc1ccc([C@@H]2C[C@H](c3ccccc3)Oc3cc(C)cc(C)c32)cc1	0	1.1µM*	0%	-3%	-10%
O=C(c1ccco1)N1CC[C@@H]2[C@@H](CCC(=O)N2CCC2=CCCCC2)C1	nt	3%	nt	nt	nt
CC1CCCN(C(=O)CSc2nc3ccccc3c(=O)[nH]2)C1 (configuration not stated)	nt	0%	nt	nt	nt
COc1ccc(NC(=O)O/N=C/c2c(C)nn(C(C)(C)C)c2C)cc1	2	59%	0%	2µM*	-4%
CN(C)C[C@@H]1CN(c2ncccn2)C[C@H]1NC(=O)c1cnccn1	nt	5%	nt	nt	nt
COCCSc1ccccc1C(=O)Nc1ccccc1C(C)C	3	?	0%	-1%	-19%
O=c1c2ccc(F)cc2sn1-c1ccccc1	-3	0.35µM*	23%	nt	-47%
O=c1c(-c2cccs2)nc2ccccc2n1C(c1ccccn1)c1nc2ccccc2[nH]1 (configuration not stated)	0	40µM*	nt	nt	nt
O=C(O)c1ccc2c(c1)CC(=O)N2Cc1ccc(F)cc1	nt	11µM*	nt	nt	nt
CC(C)(C)c1ccc(/C=N/c2sc3c(c2C#N)CCCC3)cc1	nt	28µM*	nt	nt	nt
COCCNC(=O)CCc1c(C)nn(-c2ccc(F)cc2)c1Oc1ccc(F)cc1F	nt	27%	nt	nt	nt
COc1ccccc1Cc1c(C(C)(C)C)nc2c3ccccc3ccn12	0	28µM*	1%	nt	nt
SMILES	IL-2 act	12-LOX inh	Nrf2 activator	uPA surface inh	Integrin act MD
CCC(C)(C)C(=O)NCc1ccc(OC)cc1	nt	-29%	nt	nt	nt
Clc1cccc(-c2nn3c(Cn4cnc5ccccc54)nnc3s2)c1	-2	10µM*!	3%	nt	-18%
Cc1c(Cl)cccc1NC(=O)c1cc(-c2ccco2)on1	-3	-8%	13µM*	1%	5%
Cc1ccc(NNC(N)=S)cc1Cl	0	28µM*	3%	-2%	-44%
O=C(Nc1nc2cc(Cl)ccc2s1)C1CCCN(S(=O)(=O)c2cccc3cccnc23)C1 (configuration not stated)	-4	nt	-3%	13µM*	-51%
COc1ccc(CN(CCC(c2ccccc2)c2ccco2)C(=O)c2ccco2)cc1 (configuration not stated)	0	50µM*	4%	-5%	0%
Oc1ccc(CNc2ccccc2F)c2cccnc12	0	2.2µM*!	-1%	-7%	-62%
Cc1ccc(Nc2nc(-c3cccc(N4C(=O)c5ccccc5C4=O)c3)cs2)cc1	nt	18µM*	nt	nt	nt

Bioassay records: PubChem, National Center for Advancing Translational Sciences (NCATS)
